Compounds with a hit are over-represented: about 3% of the library has one in this group of screens.
esBAF inh – inhibitors of esBAF chromatin remodeling in mouse ES cells. Bmi1-luciferase knock-in reporter, 24 h; 100% = twice the neutral-well signal. reporter increase, % at 12.5 µM. 350,000 compounds, 2% hits. AID 602393; in the data active = activation above about 40%; inconclusive = no clear call, values can overlap the other calls;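 also: 0% = median of the plate's neutral control wells and 100% = double that signal; a rise in the Bmi1 reporter signal indicates esBAF inhibition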
Statin myotox sup – suppression of simvastatin myotoxicity | C2C12 myotubes + simvastatin, ATP luminescence, 48 h; scaled: DMSO 0, geranylgeraniol control 100 | rescue of ATP level, % at 7.49 µM | 330,000 compounds, 0.78% hits;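 active = mean ATP rescue above about 67%, or every replicate alone reaching that limit, limit read from the data, passing the limit was not always enough; inconclusive = no clear call, values can overlap the other calls; inactive = mean under the limit and some replicate under it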;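 also: myotubes were challenged with 10 µM simvastatin during compound exposure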
MITF TRPM1 HTS – increases MITF-driven TRPM1 promoter luciferase signal. SK-MEL-5 TRPM1-promoter luciferase, 24 h; % of positive control, neutral wells = 0. activation, % at 12.5 µM. 300,000 compounds, 0.75% hits;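 active = mean activation of at least 80% with every replicate also reaching 80%; inconclusive = mean reaches 80% but some replicate falls short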;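 also: 0% = neutral control wells and 100% = parthenolide positive control wells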
Wnt bcat act – Wnt/beta-catenin pathway activation; Wnt/beta-catenin reporter cell assay, activator, plate reader; activation, % at 9.35 µM; 300,000 compounds, 1.2% hits; AID 743398; in the data active = activation above about 30%, passing the limit was not always enough; inconclusive = no clear call, values can overlap the other calls;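 also: 0% = neutral control wells and 100% = positive control wells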
Numbers without * were called inactive; u = inconclusive; x = no result given.

SMILES	esBAF inh	Statin myotox sup	MITF TRPM1 HTS	Wnt bcat act
O=C(COc1ccc2c(c1)OCO2)Nc1ccc(Cl)cn1	46.1*	-10.4	83.6*	18.0
O=C(Cn1cc2c(n1)CCCCC2)NC1CCCCCC1	47.1*	-3.7	54.5	5.2
O=c1cc(-c2ccco2)oc2ccc(Cl)cc12	20.1	73.2*	49.2	x
COc1ccc(-c2ccc3nccn3c2)cc1	44.9*	-4.8	x	-0.7
CCCCN1C(=O)C(CC(=O)NCC)SC1=Nc1ccccc1 (centres undefined)	-4.4	158.8*	-6.7	-0.5
O=C(O)CN1C(=O)/C(=C\c2ccc(OC(=O)c3ccco3)cc2)SC1=S	x	x	-1.5	33.5*
CC(C)(C)c1ccc(/C=C/C(=O)N2CCOCC2)cc1	x	x	53.6	-3.6
COc1ccc2oc(C(=O)Nc3nnc(C)s3)c(C)c2c1	-22.2	-3.9	37.5	34.4*
Cc1cccc(NC(=S)NC(=O)c2ccc(Br)o2)c1C	x	x	9.5	-0.9
O=C(/C=C/c1ccccc1)NC(=O)c1ccccc1O	u	-8.6	57.3	21.1
COc1ccc(C(=O)NN(C)c2nc(-c3ccccc3)nnc2C(F)(F)F)cc1	2.0	74.1*	3.9	x
O=C(COC(=O)COc1ccccc1[N+](=O)[O-])Nc1ccc2c(c1)OCO2	1.6	-3.3	-5.4	1.6
C[C@@H]1CN([C@@H](C)CO)C(=O)Cc2cc(NS(=O)(=O)c3ccccc3)ccc2O[C@H]1CN(C)CC1CC1	-0.1	-44.3	x	x
CSc1nc2sc3c(c2c(=O)n1C)CCCC3	44.7*	-5.1	53.8	x
CCOc1ccc(Nc2oc(-c3ccc(Cl)cc3)nc2C#N)cc1	66.8*	2.3	x	u
O=C(C[C@H]1C=C[C@H](NS(=O)(=O)c2cccc(F)c2)[C@H](CO)O1)NCc1ccc2c(c1)OCO2	0.4	5.4	x	x
COc1ccc(OCc2cc(C(=O)NC(C)c3cnn(C)c3)no2)c(Cl)c1 (centres undefined)	53.9*	8.0	81.4*	24.9
COc1cc(NC(=O)c2nccnc2N)cc(C(=O)Nc2cccc(C(F)(F)F)c2)c1	-2.8	-7.9	-22.1	-1.1
COc1ccc(S(=O)(=O)Nc2ccc3c(c2)C(=O)N([C@@H](C)CO)C[C@H](C)[C@H](CN(C)C(=O)Nc2ccc(C(F)(F)F)cc2)OCCCC[C@@H](C)O3)cc1	6.2	x	x	x
Cc1csc(NC(=O)c2oc3ccccc3c2C)n1	u	3.2	39.5	24.6
CCCN1C(=O)c2ccc(C(=O)Nc3ccc4c(c3)OCO4)cc2C1=O	62.8*	-12.9	66.3	8.6
CCOC(=O)c1c(-c2ccc(C)cc2)csc1NC(=O)c1cc2ccccc2oc1=O	48.8*	-9.0	1.9	12.0
CCC(=O)n1nc(-c2ccco2)nc1SCc1ccccc1	29.7	-8.8	29.8	10.9
C=CCn1c(C)nc2c(sc3nc4c(cc32)COC(C)(C)C4)c1=O	x	x	66.2	45.9*
COc1ccc(NC(=O)N(C)C[C@@H]2Oc3ccc(NC(=O)Cc4ccccc4)cc3C(=O)N([C@H](C)CO)C[C@H]2C)cc1	-3.2	-5.5	x	x
SMILES	esBAF inh	Statin myotox sup	MITF TRPM1 HTS	Wnt bcat act
COc1ccc(NC(=O)N(C)C[C@@H]2Oc3ncc(C#CCC(C)C)cc3C(=O)N([C@@H](C)CO)C[C@@H]2C)cc1	-2.8	13.2	x	x
COCCNc1nc2cc(-c3ccc(C)cc3)sc2c(=O)n1C	54.8*	-8.1	x	-1.4
Cn1c(SCC(=O)c2ccccc2)nnc1-c1cnccn1	48.3*	-5.9	46.5	29.1
Clc1ccc(-c2noc(CN3CCCC3)n2)cc1	44.3*	2.7	x	0.1
O=C(O)c1ccc(CSc2nnc(-c3ccccc3)n2-c2ccccc2)cc1	x	x	-3.7	34.9*
CCc1ccc(OCC(=O)O/N=C(\N)c2ccncc2)cc1	x	x	72.8	6.8
O=S(=O)(Nc1ccccc1)c1ccc(F)cc1	x	x	5.4	x
COc1ccc(S(=O)(=O)Nc2ccc3c(c2)C(=O)N([C@@H](C)CO)C[C@@H](C)[C@@H](CN(C)C(=O)NC(C)C)O3)cc1	-11.6	x	x	x
COc1ccc(S(=O)(=O)N(C)C[C@H]2OCCCC[C@H](C)Oc3ccc(NC(=O)Nc4cccc5ccccc45)cc3C(=O)N([C@H](C)CO)C[C@H]2C)cc1	3.8	x	x	x
COC(=O)C(=CC(=CN(C)C)C=C(C(=O)OC)C(=O)OC)C(=O)OC	-6.2	2.9	8.2	38.2*
